These results are taken from PubChem BioAssay AID624330 (Southern Research Specialized Biocontainment Screening …, 2012).

Hit rate of the full screen: of about 340,000 compounds, about 2,100 (0.62%) were called active.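 How the source made its calls: active means first-screen hits whose inhibition reached a set limit at any dose in the follow-up dose series; inconclusive means inhibition above the set first-screen limit but never retested; inactive means the rest.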 Only a sample is shown. Results with a measured potency or affinity are listed apart.

The target in this experiment is Rac GTPase-activating protein 1 (Homo sapiens) (UniProt Q9H0H5). Kind of experiment: MgcRacGAP GTPase-activating activity inhibitors, confirmation, biochemical, ADP Hunter fluorescence, primary and confirmatory (AID 624330).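 Further: fluorescence reports GDP produced by GAP-driven GTP hydrolysis.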 The note with it: MgcRacGAP-stimulated Rac1 GTP hydrolysis, at 30 µM, active compounds read high, GST-tagged Rac1 F28L mutant substrate.
Rac GTPase-activating protein 1 (Homo sapiens), sequence (Q9H0H5 whole entry, looked up): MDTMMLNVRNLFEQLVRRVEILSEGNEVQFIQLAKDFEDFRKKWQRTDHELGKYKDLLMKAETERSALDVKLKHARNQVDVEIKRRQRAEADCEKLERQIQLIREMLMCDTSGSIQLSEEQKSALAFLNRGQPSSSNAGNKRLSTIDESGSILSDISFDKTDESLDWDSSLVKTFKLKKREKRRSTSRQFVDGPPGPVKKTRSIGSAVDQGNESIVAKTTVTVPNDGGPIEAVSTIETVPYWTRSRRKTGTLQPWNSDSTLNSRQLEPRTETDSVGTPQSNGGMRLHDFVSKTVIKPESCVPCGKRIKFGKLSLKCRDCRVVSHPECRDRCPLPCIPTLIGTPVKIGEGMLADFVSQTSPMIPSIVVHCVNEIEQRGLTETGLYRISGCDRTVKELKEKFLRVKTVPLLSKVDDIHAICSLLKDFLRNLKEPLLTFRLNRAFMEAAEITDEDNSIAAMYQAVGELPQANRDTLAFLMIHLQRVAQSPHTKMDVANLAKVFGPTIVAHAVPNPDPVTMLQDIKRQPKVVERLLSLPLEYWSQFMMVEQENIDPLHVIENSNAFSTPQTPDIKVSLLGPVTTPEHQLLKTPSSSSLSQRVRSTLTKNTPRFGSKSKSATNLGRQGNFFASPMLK
In general, inhibition refers to the relative decrease from the control value, in per cent. For `N#CCCn1cc(C(=O)Nc2ccc(C(=O)O)cc2)c(-c2ccc([N+](=O)[O-])cc2)n1`, the inhibition was 5.44% (inactive). With `O=C(C(=O)c1ccc(O)cc1)c1ccccc1` the figure was 3.36% (inactive). The value for `O=C1Cn2c(nc3ccccc32)-c2ccccc2N1` was 1.15% (inactive); that for `CCCCc1ccc(S(=O)(=O)NCCCN2CCCC2=O)cc1` was 6.42% (inactive). With `Cc1ccc(Cn2c(CCNc3nc(-c4ccc(Cl)c([N+](=O)[O-])c4)cs3)nc3cc(Cl)c(Cl)cc32)cc1` the figure was 7.46% (inactive). For the compound `CC(C)(C)OC(=O)C[C@H]1C/C=C\C[C@@H](CC(=O)N[C@@H](CO)Cc2ccccc2)C(=O)NC[C@H](c2ccccc2)OC1=O`, the inhibition is 2.19% (inactive). Take `Cc1cn(C2CC(OC(=O)C(C)C)C(CO)O2)c(=O)[nH]c1=O` (stereo unspecified): the inhibition is 6.43% (inactive). With `O=c1[nH]cn[nH]1` the figure was 0.25% (inactive); with `CC(CCN(C)C)OC(=O)c1ccc(C(C)c2ccccc2)o1` (stereo unspecified), 1.78% (inactive).

For `Brc1ccc2c(c1)OCCOCCOCCOCCOCCO2`, the inhibition was 8.26% (inactive). With `Brc1ccc2c(c1)OCCOCCOCCOCCOCCOCCO2` the figure was 0.25% (inactive); with `Oc1c(Br)cc(Br)cc1C=Nc1ccc2c(c1)OCO2`, 15.4% (inactive). The value for `Oc1c(Cl)cc(Cl)cc1C=Nc1ccc2c(c1)OCCO2` was 4.97% (inactive); that for `O=S(=O)(c1ccc(SCc2cccc(Cl)c2)nc1)N1CCCC1` was 2.55% (inactive); that for `CC(=O)c1cccc(OC(=O)C2=CC=CN3CCS(=O)(=O)N=C23)c1` was 7.32% (inactive).

On to `COc1ccc2c(c1)c1nc3ccccc3nc1n2Cc1ccc(OC)c(OC)c1`, for which the inhibition was 8.38% (inactive). The value for `COc1cccc(CN(C)C(=O)Nc2cccc(C(F)(F)F)c2)c1OC` was -4.29% (inactive). With `Brc1ccc(OCc2nnc3n2CCC3)cc1` the figure was 5.52% (inactive); with `O=C(COc1cccnc1[N+](=O)[O-])N1CCc2ccccc21`, 0.83% (inactive); with `CCN(CC)c1ccc(-c2c(C#N)c(N)nc(OC)c2C#N)cc1`, -1.06% (inactive). The value for `COc1ccc(N=c2sc3ccccc3n2C)cc1` was 3.05% (inactive). Regarding `Cn1c(=Nc2ccccc2)sc2ccccc21`, the inhibition was 4.04% (inactive).

On to `CCC(=NOCc1ccccc1)C(=O)NNS(=O)(=O)c1ccc(C)cc1`, for which the inhibition was 0.04% (inactive).

For the compound `COc1cc(C(=O)N/N=C/c2ccc(OC(=O)c3ccccc3)c(OC)c2)ccc1O`, the inhibition was 25.2% (inactive). The value for `COc1cc(C=NNc2nc3c([nH]2)c(=O)n(C)c(=O)n3C)ccc1O` was 12.7% (inactive); that for `COc1cc(/C=N/Nc2ccccc2C(F)(F)F)ccc1O` was 20.2% (inactive); that for `O=C(N/N=C/c1ccc(F)cc1)c1ccc(-n2cnnn2)cc1` was -4.33% (inactive). Regarding `Nc1ccc(C(=O)N/N=C/c2cn(Cc3ccccc3)c3ccccc23)cc1`, the inhibition is 0.58% (inactive). With `COc1ccc(/C=N/NC(=O)c2ccc(-c3ccccc3)cc2)cc1O` the figure was 25.4% (inactive); with `O=C(N/N=C/c1cccc(O)c1)c1ccc(-n2cnnn2)cc1`, 1.77% (inactive); with `COc1cc(C(=O)N/N=C/c2cn(Cc3cccc(F)c3)c3ccccc23)ccc1O`, 28.6% (inactive).
